Among the data in PubChem BioAssay are composite z-score and z-score values, retold here.

The source made the active and inactive calls.

For assay [1], the system named is Plasmodium falciparum Sir2 (PF13_0152, Sir2A). Kind of assay: Plasmodium falciparum Sir2A binding compounds – biochemical, small-molecule microarray, 635 nm fluorescence, primary screen (AID 1098).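 Also: score merges spot fluorescence intensity with its signal-to-noise ratio.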 The note with it: fluorescence 635 nm, higher = more signal.
Assay [2] can be described thus: probe aDKK1 binding to arrayed compounds – biochemical, biotinylated probe, 635/667 nm fluorescence, primary screen (AID 1099).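 Also: score merges 667nm spot fluorescence with signal to noise across triplicate slides; reference of the scale not given here.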 The note with it: small-molecule microarray, higher = more signal.
The nature of assay [3]: probe aCHRDL2 binding to arrayed compounds – biochemical, biotinylated probe, 635/667 nm fluorescence, primary screen (AID 1100). The note with it: small-molecule microarray, higher = more signal.
The nature of assay [4]: change in splice reporter luminescence, either direction, cell-based, HEK293, spliceosome inhibition project, primary screen (AID 1101).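 Also: HEK293 cells carrying a splicing-competent luciferase reporter gene; test concentration not given here.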 The note with it: HEK293 splicing luciferase reporter, 24 h, higher = more signal, called active from +8 up or from −8 down. (In a reporter assay the amount or activity of a reporter protein is the signal.)
The target in assay [5] is Fibroblast growth factor 10 (Homo sapiens) (UniProt O15520). Kind of assay: compounds binding fibroblast growth factor 10 – biochemical, small-molecule microarray, 635 nm fluorescence, primary screen (AID 1102). The note with it: FGF10 binding, fluorescence 635 nm, higher = more signal.
For assay [6], the system named is glycogen synthase kinase-3 (GSK3A per assay name; protocol says GSK3B). The experiment in a line: compounds binding glycogen synthase kinase-3 – biochemical, small-molecule microarray, 635 nm fluorescence, GSK3A, primary screen (AID 1103). Also: the record names both GSK3A and GSK3B. The note with it: fluorescence 635 nm, higher = more signal.
For assay [7], the target named is Epidermal growth factor receptor (Homo sapiens) (UniProt P00533). The experiment in a line: compounds binding epidermal growth factor receptor – biochemical, small-molecule microarray, 635 nm fluorescence, primary screen (AID 1104).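 Also: score merges 667 nm emission intensity with spot signal to noise over triplicate slides.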 As to conditions: EGFR binding, higher = more signal.
The target of assay [8] is Follistatin-related protein 3 (Homo sapiens) (UniProt O95633). The experiment in a line: compounds binding follistatin-related protein 3 – biochemical, small-molecule microarray, 635 nm fluorescence, primary screen (AID 1105).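 Also: score merges emission near 667 nm and signal to noise per printed spot across three slides.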 The note with it: FSTL3 binding, higher = more signal.
The target of assay [9] is Dickkopf-related protein 1 (Homo sapiens) (UniProt O94907). Kind of assay: small molecules binding DKK1 protein – biochemical, small-molecule microarray, 635 nm fluorescence scan, primary screen (AID 1106).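 Also: score merges emission near 667 nm with signal to noise over three replicate slides.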 The note with it: higher = more signal.
Assay [10] relates to Inhibin beta A chain (activin A). The experiment in a line: small molecules binding activin A – biochemical, small-molecule microarray, 635 nm fluorescence scan, primary screen (AID 1107).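 Also: mouse activin A protein probed at 4.33 µg/mL on printed slides; score merges bound-protein fluorescence near 667 nm with spot signal-to-noise.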 The note with it: INHBA, higher = more signal.

Chain of Fibroblast growth factor 10 (Homo sapiens) (O15520 whole entry, looked up): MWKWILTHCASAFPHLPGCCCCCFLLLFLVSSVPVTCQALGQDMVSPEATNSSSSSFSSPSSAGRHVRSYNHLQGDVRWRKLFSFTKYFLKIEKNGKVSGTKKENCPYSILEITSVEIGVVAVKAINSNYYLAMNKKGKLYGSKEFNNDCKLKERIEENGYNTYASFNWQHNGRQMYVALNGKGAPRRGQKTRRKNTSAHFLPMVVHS
Chain of Epidermal growth factor receptor (Homo sapiens) (P00533 whole entry, looked up): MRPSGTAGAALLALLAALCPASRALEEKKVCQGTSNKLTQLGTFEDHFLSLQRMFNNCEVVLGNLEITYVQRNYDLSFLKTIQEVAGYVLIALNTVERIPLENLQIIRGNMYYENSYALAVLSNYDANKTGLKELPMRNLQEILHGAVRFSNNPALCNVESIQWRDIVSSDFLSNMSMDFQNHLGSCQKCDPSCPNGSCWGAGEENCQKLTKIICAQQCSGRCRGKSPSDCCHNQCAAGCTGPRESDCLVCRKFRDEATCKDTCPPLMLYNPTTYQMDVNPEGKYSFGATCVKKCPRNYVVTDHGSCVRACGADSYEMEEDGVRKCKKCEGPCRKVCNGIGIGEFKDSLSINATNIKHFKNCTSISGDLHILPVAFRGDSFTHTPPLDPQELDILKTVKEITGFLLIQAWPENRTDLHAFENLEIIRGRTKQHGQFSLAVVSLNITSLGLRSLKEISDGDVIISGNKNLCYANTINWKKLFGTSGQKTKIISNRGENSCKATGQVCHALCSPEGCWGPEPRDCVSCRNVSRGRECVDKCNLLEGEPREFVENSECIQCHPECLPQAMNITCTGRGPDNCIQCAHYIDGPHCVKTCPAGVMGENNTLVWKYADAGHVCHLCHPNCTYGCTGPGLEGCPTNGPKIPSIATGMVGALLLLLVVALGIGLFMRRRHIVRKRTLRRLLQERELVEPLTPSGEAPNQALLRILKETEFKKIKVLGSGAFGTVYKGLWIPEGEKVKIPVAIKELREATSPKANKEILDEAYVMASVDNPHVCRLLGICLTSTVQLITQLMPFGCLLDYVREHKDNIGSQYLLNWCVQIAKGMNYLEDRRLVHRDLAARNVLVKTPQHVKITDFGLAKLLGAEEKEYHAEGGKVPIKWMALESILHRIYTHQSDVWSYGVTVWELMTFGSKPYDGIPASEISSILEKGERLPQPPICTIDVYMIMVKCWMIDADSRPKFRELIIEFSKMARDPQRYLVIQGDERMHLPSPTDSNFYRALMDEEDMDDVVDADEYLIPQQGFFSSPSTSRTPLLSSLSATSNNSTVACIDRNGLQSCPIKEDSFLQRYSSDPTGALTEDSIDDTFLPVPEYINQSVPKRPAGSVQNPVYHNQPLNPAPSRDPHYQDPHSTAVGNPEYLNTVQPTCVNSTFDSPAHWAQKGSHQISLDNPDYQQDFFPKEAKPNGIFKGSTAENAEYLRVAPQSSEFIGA
Chain of Follistatin-related protein 3 (Homo sapiens) (O95633 whole entry, looked up): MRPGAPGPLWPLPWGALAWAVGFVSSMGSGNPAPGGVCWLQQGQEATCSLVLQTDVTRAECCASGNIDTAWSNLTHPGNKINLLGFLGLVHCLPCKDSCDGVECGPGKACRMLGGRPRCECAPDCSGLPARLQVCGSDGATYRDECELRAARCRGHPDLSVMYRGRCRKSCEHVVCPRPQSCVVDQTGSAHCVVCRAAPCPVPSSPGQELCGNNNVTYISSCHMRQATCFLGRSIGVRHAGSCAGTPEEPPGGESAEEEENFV
Chain of Dickkopf-related protein 1 (Homo sapiens) (O94907 whole entry, looked up): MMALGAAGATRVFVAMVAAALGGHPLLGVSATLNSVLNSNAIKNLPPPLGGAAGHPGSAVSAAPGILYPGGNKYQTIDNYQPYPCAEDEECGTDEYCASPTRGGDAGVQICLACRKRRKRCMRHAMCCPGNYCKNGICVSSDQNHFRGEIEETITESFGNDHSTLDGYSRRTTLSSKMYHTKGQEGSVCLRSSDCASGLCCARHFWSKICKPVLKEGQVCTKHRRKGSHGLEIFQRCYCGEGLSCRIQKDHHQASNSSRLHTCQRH

As to `CCOC(=O)C[C@H]1[C@H](OC(=O)c2cc3ccccc3oc2=O)[C@@H](NC(=O)c2ccc(-c3ccccc3)cc2)c2cc(OCCCO)ccc2N1C(=O)c1ccc2ccccc2n1`, the composite z-score in assay [1] was 0.853; in assay [2], -0.183; in assay [3] it was -0.386; in [5], 0.93; in [6], 1.01; in [7] it was 0.622. Besides, the composite z-score in assay [8] was determined as 1.06; in assay [9], 0.45; in assay [10], 0.379. Further, the z-score in assay [4] is -0.338 (inactive).
Take `CC(C)[Si](C#CCCCC#N)(O[C@H](c1ccccc1)c1cn([C@H](CO)Cc2ccccc2)nn1)C(C)C`: the composite z-score in assay [1] was 0.726; in [2], -0.151; in assay [3], 0.138; in assay [5], 0.61; in assay [6] it was 0.709; in assay [7], 0.52. Also, the composite z-score was found to be 1.36 in assay [8], 0.598 in assay [9] and 0.0469 in assay [10]. Moreover, the z-score in assay [4] is -0.401 (inactive).
For the compound `C=CCC(OC(C)=O)[C@@H]1[C@@H](N(Cc2cccc3ccccc23)C(=O)c2cccc3ccccc23)c2cc(OCCCO)ccc2N1C(=O)c1ccc(-c2ccccc2)cc1` (stereo not given in full), the composite z-score was 0.17 in assay [1]; 0.0752 in [2]; -0.0302 in [3]; 0.0819 in assay [5]; 0.0512 in [6]; 0.364 in assay [7]. Besides, the values for the composite z-score in assay [8], in assay [9] and in [10] were -0.184, 0.0116 and 0.855, respectively. Also, the z-score in assay [4] was -0.566 (inactive).
Regarding `COc1ccc(CN(C2=CC[C@@]3(C(N)=O)C(=O)C(Cl)=C(Cl)C(=O)[C@@]3(C#N)C2)S(=O)(=O)c2ccc(Br)cc2)cc1`, the composite z-score is -0.201 in [1]; 0.661 in [2]; 0.84 in assay [3]; 0.0024 in [5]; -0.139 in assay [6]; -0.733 in [7]. Moreover, the composite z-score was -0.0224 in assay [8], -1.28 in [9] and 1.03 in assay [10]. For the same compound, the z-score in assay [4] is -2.69 (inactive).
For the compound `COCCOC(=O)N1C(=O)[C@@]2(c3cc(C#CC4=CCCCC4)ccc31)[C@H](C(=O)N1CCCCCCC1)[C@H]1C(=O)O[C@H](c3ccccc3)[C@H](c3ccccc3)N1[C@@H]2c1ccc(O)cc1`, the composite z-score in assay [1] worked out at 0.376; in assay [2], 0.923; in assay [3] it was 1; in assay [5] it was 0.277; in assay [6], 0.409; in assay [7] it was 0.285. The composite z-score in [8] worked out at 0.735; in [9], 0.163; in [10], 1.41. The z-score in assay [4] is -0.802 (inactive).
`CN1C(=O)C2C=CC(C(O)c3cccc(O)c3)N(Nc3ccccc3)C2C1=O` (stereo not given): the composite z-score was 1.15 in assay [1]; 0.14 in [2]; 0.285 in assay [3]; 0.517 in [5]; -0.236 in [6]; -0.288 in assay [7]. The composite z-score in [8] was -0.0255; in assay [9], -0.208; in assay [10], 0.866. For the same compound, the z-score in assay [4] was 1.27 (inactive).
Turning to `O=C1C2C=CC(C(O)c3ccccc3)N(Nc3ccccc3F)C2C(=O)N1c1ccccc1` (stereo not given), the composite z-score in [1] was 0.797; in [2] it was -0.168; in assay [3], 0.24; in assay [5], 0.311; in assay [6] it was -0.178; in assay [7], 0.223. Besides, the composite z-score is 0.341 in assay [8], 0.0646 in assay [9] and 0.626 in assay [10]. In assay [4], the z-score is -0.245 (inactive).
On to `COC(=O)[C@@]1(Cc2ccc(OC)cc2)[C@H]2c3cc(C(=O)N4CCCC4)n(Cc4cccc5ccccc45)c3C[C@H]2CN1C(=O)c1ccccc1`, for which the composite z-score in assay [1] is 0.654; in assay [2] it was 0.741; in [3], 1.08; in [5], 0.821; in assay [6], 0.407; in assay [7], -0.282. Moreover, the composite z-score in [8] is 0.293; in assay [9], -0.724; in [10], 0.849. In addition, the z-score in assay [4] was -0.261 (inactive).
On to `CCCC[C@@H](O)C1=C(COc2ccccc2)C[C@H]2C(=O)N(C)C(=O)[C@H]2[C@H]1CO`, for which the composite z-score in assay [1] is 0.119; in [2], -0.423; in assay [3] it was -0.575; in assay [5] it was -0.0816; in assay [6], -0.0425; in [7], -0.333. In addition, the results for the composite z-score in [8], in assay [9] and in [10] were -0.0008, -0.0034 and 0.799, respectively. The z-score in [4] is -1.3 (inactive).
Regarding `COCCCNC(=O)[C@@]1(Cc2ccccc2N=[N+]=[N-])COC(c2ccc(OCCCO)cc2)=N1`, the composite z-score in [1] was 0.955; in [2], 0.516; in assay [3], 1.17; in assay [5] it was 0.475; in assay [6], -0.331; in [7], -0.027. The composite z-score in assay [8] was -0.121; in [9] it was -0.599; in assay [10], 1.61. The z-score in [4] is 0.989 (inactive).
For `O=C1C=C(c2ccccc2)C(=O)c2ccc([C@H]3Oc4ccccc4S(=O)(=O)N4CCC[C@@H]34)cc21`, the composite z-score in assay [1] was -0.186; in assay [2], -0.39; in assay [3], -0.6; in assay [5], -0.101; in assay [6], -0.191; in assay [7] it was 0.496. The values for the composite z-score in [8], in assay [9] and in assay [10] were -0.266, 0.714 and 1.04, respectively. The z-score in [4] was 0.781 (inactive).
Turning to `N#Cc1ccc(NN2C(C(O)c3ccc(F)cc3)C=CC3C(=O)N(c4ccccc4)C(=O)C32)cc1` (stereo not given), the composite z-score is 1.3 in [1]; 0.151 in assay [2]; 0.581 in assay [3]; -0.286 in assay [5]; -0.0563 in assay [6]; -0.746 in assay [7]. Further, the results for the composite z-score in assay [8], in [9] and in assay [10] were -0.0131, -0.716 and 0.856, respectively. The z-score in [4] was 1.52 (inactive).
On to `COc1cccc(/C=C/C=O)c1`, for which the composite z-score is -0.663 in assay [1]; 0.24 in assay [2]; -0.326 in assay [3]; 0.393 in assay [5]; 0.0414 in assay [6]; 0.417 in assay [7]. Moreover, the composite z-score in [8] is 0.237; in [9], 0.339; in [10] it was -0.115. Moreover, the z-score in assay [4] is 0.85 (inactive).
Take `[N-]=[N+]=Nc1ccccc1C[C@]1(C(=O)N2CCOCC2)N=C(c2ccc(OCCCO)cc2)O[C@H]1c1ccccc1`: the composite z-score stood at 1.11 in [1]; 1.45 in [2]; 1.03 in [3]; 1.16 in [5]; 1.29 in assay [6]; 0.307 in assay [7]. Further, the composite z-score in assay [8] came out at 1.01; in assay [9], 1.93; in assay [10] it was 0.52. The z-score in [4] is -0.963 (inactive).
